From publication PMC10668032, “Altered binding affinity of SIX1-Q177R correlates with enhanced WNT5A and WNT pathway effector expression in Wilms tumor” come the findings set out here.

In all, about 33,000 sequences were measured (“e-score”: median about -0.053, highest 2% from about 0.38 on). For the sample, the highest values were picked, then their nearest neighbours and some sequences at random.

This assay has as its target T1, SIX1 homeodomain (reference allele) (human, UniProt Q15475 108-198).
T1 sequence: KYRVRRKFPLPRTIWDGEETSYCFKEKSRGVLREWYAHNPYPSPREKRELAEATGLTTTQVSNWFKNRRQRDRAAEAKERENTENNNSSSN
Put plainly: universal protein binding microarray; Universal all-10-mer PBM (8x60K, AMADID 030236), 300 nM GST-tagged protein, Alexa Fluor 488 anti-GST; buffer, salt, pH and temperature not stated (as in Berger); high values mean tight binding. The conditions noted are these: protein: ivt; tags: N-terminal GST; dsDNA, one strand shown. The method in brief:
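Homeodomains carrying a GST tag were produced by in vitro transcription/translation, then quantified by anti-GST western blot against a recombinant GST standard curve. Duplicate applications at 300 nM final concentration were made to universal 'all 10-mer' protein binding microarrays in 8×60K format. The Universal PBM Analysis Suite was used to express binding as 8-mer E-scores.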
Consider CCTCTAGA, for which the binding signal amounted to 0.158 ± 0.0403 E-score. The result for CGTATAAC reads 0.204 ± 0.0505 E-score; that for CGATAGCG, 0.228 ± 0.0412 E-score; that for AATGAGAT, 0.278 ± 0.0395 E-score. Turning to CTATCACA, the binding signal stood at 0.311 ± 0.0251 E-score. The figure for GATCATGA is 0.273 ± 0.0126 E-score; for ATACCTCC it is 0.403 ± 0.0208 E-score. The result for TATCGCGA reads 0.395 ± 0.0175 E-score; that for GCTATACC, 0.284 ± 0.0448 E-score. The figure for ACTAGGAT is 0.187 ± 0.0427 E-score; for AGGACACC it is 0.366 ± 0.0116 E-score.

Regarding CTGGATTA, the binding signal was found to be 0.177 ± 0.0302 E-score. The result for ATCGCCGA reads 0.19 ± 0.0306 E-score; that for CGTATATA, 0.253 ± 0.0289 E-score. The figure for GAATCCCC is 0.23 ± 0.0451 E-score. As for ACCCGAGA, the binding signal is 0.213 ± 0.00331 E-score. The result for ACAGTGAT reads 0.199 ± 0.0229 E-score.

Consider CCCCGCAC, for which the binding signal came out at 0.189 ± 0.188 E-score. The figure for CGATCTGA is 0.30169 ± 0.000148 E-score; for GCGACACC it is 0.412 ± 0.0314 E-score; for ATCGATCG it is 0.256 ± 0.037 E-score. As for ATCTGGGC, the binding signal is 0.24 ± 0.0045 E-score.

Regarding AATCCGCC, the binding signal was 0.212 ± 0.00218 E-score.

Consider AGGATAAG, for which the binding signal was found to be 0.181 ± 0.0696 E-score. The figure for ATCCCCAT is 0.295 ± 0.0355 E-score.

As for AGGTGTTA, the binding signal was 0.203 ± 0.0687 E-score. As for ACACGGTA, the binding signal was 0.188 ± 0.0434 E-score. The figure for TCACCTGA is 0.165 ± 0.00229 E-score. The figure for CCGGCGGA is 0.24 ± 0.0642 E-score.

For the sequence AATCTGAT, the binding signal is 0.289 ± 0.0333 E-score. For the sequence CACATATC, the binding signal was 0.404 ± 0.0155 E-score. The result for TACCTATA reads 0.289 ± 0.0262 E-score; that for CACCGGTG, 0.196 ± 0.0172 E-score; that for CATATACC, 0.282 ± 0.0234 E-score. As to GCGATATA, the binding signal turned out to be 0.399 ± 0.0347 E-score.

In the case of ATACACAC, the binding signal turned out to be 0.249 ± 0.0542 E-score. The figure for ACAGATCC is 0.288 ± 0.0336 E-score. The result for CCCCATCA reads 0.152 ± 0.0305 E-score. The result for ATATCCGA reads 0.429 ± 0.0108 E-score. For CTGGTATA, the binding signal came to 0.255 ± 0.0119 E-score. The result for CATATGGG reads 0.179 ± 0.0474 E-score. The figure for ATCCCCGG is 0.307 ± 0.0247 E-score. As to CCGTATAC, the binding signal came out at 0.36 ± 0.00586 E-score.

CCCTATCC: the binding signal is 0.359 ± 0.0609 E-score. The figure for ATACAGGA is 0.228 ± 0.0565 E-score; for ATGTGATC it is 0.32 ± 0.0109 E-score; for AAATACCT it is 0.173 ± 0.0423 E-score. The result for GATACAAA reads 0.252 ± 0.0232 E-score; that for CACGGATC, 0.405 ± 0.0341 E-score; that for ACGGATAC, 0.454 ± 0.00689 E-score. The figure for ACTAGTAT is 0.249 ± 0.0623 E-score; for CGATCCGC it is 0.418 ± 0.0398 E-score.

For the sequence ACCCGATA, the binding signal was found to be 0.4 ± 0.0453 E-score. The result for CGAATCCA reads 0.1647 ± 0.00129 E-score.

With ATACCGTG, the binding signal is 0.384 ± 0.0192 E-score. As for ATCCCAAC, the binding signal turned out to be 0.189 ± 0.0265 E-score.

For the sequence AGGATCAC, the binding signal is 0.435 ± 0.0114 E-score. The result for ATACGCCC reads 0.275 ± 0.0117 E-score; that for AGATATCG, 0.434 ± 0.0383 E-score; that for ATCGTTGC, 0.202 ± 0.04 E-score. The figure for CGATTAAA is 0.156 ± 0.0382 E-score. The figure for ACACCTCT is 0.239 ± 0.0609 E-score. As to CGTGTCAC, the binding signal came out at 0.1957 ± 0.000728 E-score.

In the case of CGTTAGTA, the binding signal is 0.194 ± 0.00764 E-score. The figure for GGCTAATA is 0.201 ± 0.0383 E-score; for AACGGGTA it is 0.159 ± 0.0738 E-score. As to ACCGATAC, the binding signal came out at 0.453 ± 0.017 E-score. The result for CCCATCCG reads 0.191 ± 0.101 E-score; that for AGGTGTAT, 0.377 ± 0.0149 E-score; that for AGCCGGAT, 0.382 ± 0.0208 E-score.

Regarding GTGTCACA, the binding signal came out at 0.375 ± 0.0203 E-score. The result for CGCATCTC reads 0.154 ± 0.00741 E-score. Regarding CCGGATCA, the binding signal came to 0.454 ± 0.013 E-score. The figure for ACACCCCG is 0.353 ± 0.0394 E-score; for AACCATCT it is 0.154 ± 0.0503 E-score; for AATACTTC it is 0.2 ± 0.116 E-score. The result for TAGTGAGA reads 0.203 ± 0.0506 E-score; that for GATCGTAA, 0.216 ± 0.0203 E-score; that for ATAGATAG, 0.167 ± 0.0369 E-score.

With GGGGATCA, the binding signal amounted to 0.4469 ± 0.0011 E-score. Regarding ACACCCCC, the binding signal is 0.3856 ± 0.00209 E-score. Turning to CGGTATAC, the binding signal was determined as 0.393 ± 0.00578 E-score.

GTATTACA: the binding signal is 0.227 ± 0.0055 E-score. The result for ACCATCCG reads 0.23 ± 0.0704 E-score; that for CCGTAATC, 0.169 ± 0.00918 E-score; that for CCGATGAG, 0.173 ± 0.0124 E-score.

Take AGGTGTCA: the binding signal stood at 0.45238 ± 0.000134 E-score. For ATCTACAG, the binding signal was 0.152 ± 0.023 E-score. The figure for ATATACAA is 0.27 ± 0.0205 E-score; for ATATACCC it is 0.446 ± 0.0125 E-score. The figure for ACCGATCG is 0.272 ± 0.0437 E-score; for ATCATTCG it is 0.294 ± 0.00745 E-score; for CACTCCGG it is 0.195 ± 0.0209 E-score. The result for ATCCTTGG reads 0.189 ± 0.0361 E-score; that for AAGATATA, 0.28 ± 0.0929 E-score; that for CATATATG, 0.23 ± 0.0477 E-score.

In the case of AATACGGT, the binding signal worked out at 0.231 ± 0.00828 E-score. The figure for CTTAATAC is 0.281 ± 0.0535 E-score; for ATCTGGGA it is 0.196 ± 0.00724 E-score; for TGTATCAA it is 0.41 ± 0.0207 E-score.
